Measurements reported in PubChem BioAssay AID588689 (Southern Research Specialized Biocontainment Screening …, 2011).
In all, about 340,000 compounds went through this assay and about 1,000 (0.29%) were called active. Rule as the data show it: inconclusive = inhibition above about 29% without an active follow-up result; inactive = below that. Not all results are given here. Measured potencies and affinities stand elsewhere.

target: Genome polyprotein (Dengue virus type 2 (strain 16681-PDK53)) (UniProt P29991); assay: Dengue-2 NS5 methyltransferase inhibitors, primary screen, biochemical, confirmation dose response (AID 588689); settings: Dengue-2 NS5 methyltransferase capping enzyme assay, at 25 µM, stronger effect = higher value
Sequence (P29991 whole entry, looked up): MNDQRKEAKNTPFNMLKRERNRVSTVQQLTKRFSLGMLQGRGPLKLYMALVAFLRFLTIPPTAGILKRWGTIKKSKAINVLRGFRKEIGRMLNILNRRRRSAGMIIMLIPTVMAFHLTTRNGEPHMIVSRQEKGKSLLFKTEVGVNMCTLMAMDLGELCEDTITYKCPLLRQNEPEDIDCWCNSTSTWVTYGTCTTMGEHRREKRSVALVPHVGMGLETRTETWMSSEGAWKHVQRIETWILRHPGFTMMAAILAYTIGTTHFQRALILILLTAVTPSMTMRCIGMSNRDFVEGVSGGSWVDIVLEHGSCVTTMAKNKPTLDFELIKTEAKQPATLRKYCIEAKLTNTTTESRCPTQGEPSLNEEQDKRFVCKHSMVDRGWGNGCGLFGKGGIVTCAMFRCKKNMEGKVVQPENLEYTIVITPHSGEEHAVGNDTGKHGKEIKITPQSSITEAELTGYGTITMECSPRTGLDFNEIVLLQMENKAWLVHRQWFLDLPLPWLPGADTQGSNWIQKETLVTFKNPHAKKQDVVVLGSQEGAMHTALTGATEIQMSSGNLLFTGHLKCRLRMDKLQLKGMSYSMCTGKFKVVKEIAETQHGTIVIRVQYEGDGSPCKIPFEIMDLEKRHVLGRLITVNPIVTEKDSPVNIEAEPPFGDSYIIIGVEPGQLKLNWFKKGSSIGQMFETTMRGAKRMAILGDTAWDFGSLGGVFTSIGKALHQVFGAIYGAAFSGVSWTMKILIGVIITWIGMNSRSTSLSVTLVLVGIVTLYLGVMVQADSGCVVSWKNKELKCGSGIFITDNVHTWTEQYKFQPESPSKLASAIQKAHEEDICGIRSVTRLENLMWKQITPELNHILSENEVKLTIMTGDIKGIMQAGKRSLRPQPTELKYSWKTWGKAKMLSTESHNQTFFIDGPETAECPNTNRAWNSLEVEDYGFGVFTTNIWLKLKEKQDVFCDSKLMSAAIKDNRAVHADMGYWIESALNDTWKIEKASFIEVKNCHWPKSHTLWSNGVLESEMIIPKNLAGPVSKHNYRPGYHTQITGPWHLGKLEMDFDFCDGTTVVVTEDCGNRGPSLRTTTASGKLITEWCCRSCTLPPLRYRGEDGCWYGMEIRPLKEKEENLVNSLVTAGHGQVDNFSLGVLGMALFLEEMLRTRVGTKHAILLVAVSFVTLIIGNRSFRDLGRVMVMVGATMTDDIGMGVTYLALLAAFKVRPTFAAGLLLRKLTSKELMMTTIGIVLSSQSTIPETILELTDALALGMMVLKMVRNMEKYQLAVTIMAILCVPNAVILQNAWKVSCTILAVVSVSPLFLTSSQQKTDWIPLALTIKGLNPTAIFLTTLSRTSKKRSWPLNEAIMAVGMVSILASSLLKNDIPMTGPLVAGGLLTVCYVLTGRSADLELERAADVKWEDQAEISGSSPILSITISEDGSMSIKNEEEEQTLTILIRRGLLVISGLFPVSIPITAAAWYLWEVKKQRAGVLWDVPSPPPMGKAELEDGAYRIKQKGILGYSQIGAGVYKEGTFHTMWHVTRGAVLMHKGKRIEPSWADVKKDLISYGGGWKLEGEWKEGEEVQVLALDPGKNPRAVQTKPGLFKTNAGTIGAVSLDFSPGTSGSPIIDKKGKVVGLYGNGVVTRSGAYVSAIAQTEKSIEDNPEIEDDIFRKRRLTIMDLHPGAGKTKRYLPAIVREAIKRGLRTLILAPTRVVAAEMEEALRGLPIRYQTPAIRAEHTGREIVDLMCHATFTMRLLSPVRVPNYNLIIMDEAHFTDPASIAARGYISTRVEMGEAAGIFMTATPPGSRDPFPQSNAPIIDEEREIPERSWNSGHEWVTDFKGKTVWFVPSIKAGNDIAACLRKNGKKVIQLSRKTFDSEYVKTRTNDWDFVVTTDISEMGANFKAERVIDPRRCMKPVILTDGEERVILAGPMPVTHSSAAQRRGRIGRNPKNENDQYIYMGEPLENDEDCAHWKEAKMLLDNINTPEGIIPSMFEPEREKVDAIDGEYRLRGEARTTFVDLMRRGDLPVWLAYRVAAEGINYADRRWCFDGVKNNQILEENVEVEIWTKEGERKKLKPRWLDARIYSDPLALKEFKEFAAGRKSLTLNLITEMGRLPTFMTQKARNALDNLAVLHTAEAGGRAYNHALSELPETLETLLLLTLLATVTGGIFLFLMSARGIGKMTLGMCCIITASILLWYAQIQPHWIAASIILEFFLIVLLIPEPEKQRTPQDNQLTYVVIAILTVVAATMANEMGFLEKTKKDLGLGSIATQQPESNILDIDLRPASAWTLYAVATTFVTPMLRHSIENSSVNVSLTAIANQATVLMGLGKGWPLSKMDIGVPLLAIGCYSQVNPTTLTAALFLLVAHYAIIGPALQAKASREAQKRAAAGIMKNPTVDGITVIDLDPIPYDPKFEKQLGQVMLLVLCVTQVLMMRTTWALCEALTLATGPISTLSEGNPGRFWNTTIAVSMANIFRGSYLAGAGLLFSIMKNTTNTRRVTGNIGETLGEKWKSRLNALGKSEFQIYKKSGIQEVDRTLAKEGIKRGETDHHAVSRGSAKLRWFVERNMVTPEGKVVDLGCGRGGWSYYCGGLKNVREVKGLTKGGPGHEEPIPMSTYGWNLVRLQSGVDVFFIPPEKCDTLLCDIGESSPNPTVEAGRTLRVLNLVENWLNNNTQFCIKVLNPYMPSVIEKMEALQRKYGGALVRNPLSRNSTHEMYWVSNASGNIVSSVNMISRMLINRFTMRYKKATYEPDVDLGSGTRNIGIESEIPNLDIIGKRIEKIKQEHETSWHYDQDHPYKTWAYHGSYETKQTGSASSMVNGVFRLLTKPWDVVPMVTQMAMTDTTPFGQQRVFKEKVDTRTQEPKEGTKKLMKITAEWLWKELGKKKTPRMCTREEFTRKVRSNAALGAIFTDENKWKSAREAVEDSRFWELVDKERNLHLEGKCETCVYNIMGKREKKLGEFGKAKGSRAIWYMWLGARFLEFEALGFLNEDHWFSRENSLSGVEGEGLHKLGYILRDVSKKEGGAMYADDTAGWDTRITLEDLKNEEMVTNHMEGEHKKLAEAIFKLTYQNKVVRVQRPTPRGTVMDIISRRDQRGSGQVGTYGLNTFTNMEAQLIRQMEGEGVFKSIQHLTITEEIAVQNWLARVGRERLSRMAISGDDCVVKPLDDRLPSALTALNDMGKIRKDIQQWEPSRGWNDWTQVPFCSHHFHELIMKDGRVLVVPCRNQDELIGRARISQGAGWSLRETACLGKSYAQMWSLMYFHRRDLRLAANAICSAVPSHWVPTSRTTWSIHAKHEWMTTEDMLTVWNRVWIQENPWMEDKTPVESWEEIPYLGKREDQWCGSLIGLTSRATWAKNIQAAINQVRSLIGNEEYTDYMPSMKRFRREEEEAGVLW

inhibition, inactive:
Cc1ccc(SC(CC(=O)c2ccc(F)cc2)C(=O)O)cc1 (stereo not given) 0%, Cc1ccc(SC(CC(=O)c2ccc(C)cc2)C(=O)O)cc1 (stereo not given) 16.8%, CSc1ccccc1OCc1cc(C(=O)N2CCN3CCCC3C2)no1 (stereo not given) -0.87%, COc1cc([N+](=O)[O-])ccc1-c1ccc(/C=C2\C(=O)ON=C2c2ccccc2)o1 30.1%, O=C1ON=C(c2ccc(Cl)c([N+](=O)[O-])c2)/C1=C/c1cccc([N+](=O)[O-])c1O -5.11%, O=C1ON=C(c2ccccc2[N+](=O)[O-])/C1=C/c1cccc([N+](=O)[O-])c1O -2.21%, Cc1ccc(/C=C2/C(=O)ON=C2c2ccccc2)o1 19.3%, COc1ccc(-c2ccc(/C=C3\C(=O)N(c4ccccc4)N=C3c3ccccc3)o2)c([N+](=O)[O-])c1 6.61%, O=C1/C(=C\c2ccc(-c3ccccc3[N+](=O)[O-])o2)C(c2ccccc2)=NN1c1ccccc1 68.8%, COc1ccc(OCC(=O)N2CCCC2=O)c([N+](=O)[O-])c1 0.65%, CC(C)CC(NC(=O)C(NC(=O)OC(C)(C)C)C(C)C)C(=O)N1CCCC1C(N)=O (stereo not given) -8.35%, COc1cccc(-c2noc(CCC(=O)NCC3CCCO3)n2)c1 (stereo not given) 1.45%, CNC[C@@H]1OCc2cnnn2CCCC(=O)N([C@H](C)CO)C[C@H]1C 2.27%, O=C(CCNC(=O)c1ccc([N+](=O)[O-])cc1)Oc1ccc(F)c(F)c1 -4.42%, CCOC(=O)Cn1cnc2sc3c(c2c1=O)CCC3 -3.92%, Cn1ccnc1SCC(=O)Nc1cc(F)ccc1F -1.95%, COc1cccc2c1C(=O)C=C(C)C2=O 5.85%, COC1=CC(=O)c2ccccc2C1=O 0.72%, Cc1ccc(C)c(OCC(O)CN2CCc3ccccc3C2)c1C (stereo not given) -0.98%, CNS(=O)(=O)c1cccc(C(=O)NCC(c2ccco2)N(C)C)c1 (stereo not given) -4.17%, Cc1ccc(NC(=O)COC(=O)C2C3CC4OC(=O)C2C4C3)cc1 (stereo not given) -4.16%, COc1ccc(N2CC(C(=O)OCC(=O)Nc3cccc(C)c3)CC2=O)cc1 (stereo not given) -2.68%, CCC(c1ccc(O)c(O)c1)C(CC)c1ccc(O)c(O)c1 (stereo not given) -0.78%, CCC(c1ccc(O)cc1)C(CC)c1ccc(O)cc1 (stereo not given) -4.4%, O=C(O)c1ccccc1SCc1csc(-c2ccccc2)n1 -4.89%, O=C(Cc1ccc(Br)cc1)NCCCn1ccnc1 -12.3%, CC(=O)Nc1ccccc1NS(=O)(=O)c1cccc([N+](=O)[O-])c1 -5.88%, CCc1ccc(S(=O)(=O)NC(CC(=O)O)c2ccccc2)cc1 (stereo not given) -2.12%, O=C(c1ccccc1NS(=O)(=O)c1cccc([N+](=O)[O-])c1)N1CCCC1 -1.62%, Cc1ccc(S(=O)(=O)Nc2ccc(Br)cc2C(NCC(=O)O)c2ccccc2)cc1 (stereo not given) -7.12%, COC(=O)CNC(c1ccccc1)c1cc(Br)ccc1NS(=O)(=O)c1ccccc1 (stereo not given) -1.28%, CC(=O)Nc1ccccc1NS(=O)(=O)c1ccc(Cl)cc1 -10.2%, CCc1ccc(S(=O)(=O)Nc2ccc(O)c3ccccc23)cc1 36.9%, Cc1oc2c(cc(NS(=O)(=O)c3ccc(Cl)cc3)c3ccccc32)c1C(=O)O 14.3%, COc1ccccc1OCC(=O)OCC(=O)NC1CCCCC1 1.94%, Cc1ccc(CNC(=O)C(C)C2Sc3ccccc3NC2=O)cc1 (stereo not given) 3.04%, CC(=O)c1ccc(S(=O)(=O)N2CCN(c3nn(C)c(=O)n(C)c3=O)CC2)cc1 -1.46%, CCn1nc(C(=O)Nc2cccc(S(=O)(=O)N3CCCC3)c2)c2ccccc2c1=O -8.08%, Cc1nc(CC(=O)NNS(=O)(=O)c2cccc(Cl)c2Cl)cs1 -1.61%, CN(C(=O)COC(=O)c1ccc(Cl)s1)C1(C#N)CCCCC1 -4.33%, Cc1ccc(S(=O)(=O)N(C)CCCC(=O)N2CCOCC2)cc1 -2.14%, O=C(OCc1ccc(F)cc1)c1ccc2c(c1)-c1ccccc1C2=O 6.7%, CCOC(=O)c1ccc(COC(=O)c2ccc3c(c2)-c2ccccc2C3=O)cc1 13.5%, O=C(CCS(=O)(=O)c1ccc(Br)cc1)Nc1ccc(Br)cc1F -13.3%, Cc1cc(C)n2nc(SCC(=O)N(C)c3c(N)n(Cc4ccccc4)c(=O)[nH]c3=O)nc2n1 -7.52%, CCOC(=O)N/N=C/c1cc(C)n(-c2cccc3ccccc23)c1C 1.3%, Cc1cc(C)n(CC(=O)NC2CCCCC2C)c(=O)c1C#N (stereo not given) -0.74%, NC1=CC(=O)C(=O)c2ccccc21 27.9%, O=C1C=C(N2CCOCC2)c2ccccc2C1=O 9.17%, COc1ccc(C(C)=O)cc1CSc1nc2cc(C(=O)O)ccc2c(=O)n1Cc1ccccc1 4.46%, O=C(CSc1nncs1)NCCNC(=O)CSc1nncs1 -2.96%, Cc1[nH]n(C(C)(C)C)c(=O)c1Sc1ccccc1 -11.6%, Cc1[nH]n(-c2ccccc2)c(=O)c1Sc1ccc(Cl)cc1 13.9%, CC(C)(C)c1ccc(-c2nc(C=O)c3ccccn23)cc1 0%, N#C/C(=C/c1cccc([N+](=O)[O-])c1)C(=O)Nc1ccccc1O 5.78%, N#C/C(=C\c1ccccc1)C(=O)NNS(=O)(=O)c1ccc(Br)cc1 13.6%, COC(CNC(=O)c1coc2nc3ccccc3nc12)OC -7.62%, COC(CNC(=O)c1cccnc1)OC -7.01%, O=[N+]([O-])c1ccc(CN2CCC(Cc3ccccc3)CC2)cc1 -6.79%, CCN1CCN(CCCNC(=O)CNC(=O)c2nn(-c3ccc(OC)cc3)c(=O)c3ccccc23)CC1 0.79%
